Test results from PubChem BioAssay AID651567 (National Center for Advancing Translational Sciences (NCATS), 2012).
The campaign covered roughly 1,200 compounds. About 10 (0.8%) were called active. Not shown: some 4% with an inconclusive outcome. Calls follow the shape of the dose curve; as a rule, active = well fitted inhibition curve with a large enough effect; inconclusive = small, poorly fitted or top-dose-only effect; inactive = no such curve, though single readings can be large or run the other way. Many of the other results were omitted from the sample, so actives are more common in it than they were.

experiment: qHTS Assay to Find Inhibitors of Chronic Active B-Cell Receptor Signaling: Hit Validation in OCI-Ly3 Assay; conditions: OCI-Ly3 IkB-luciferase reporter, Chroma-Glo luminescence, 4 h; series mostly up to 46.1 µM; activity change, negative = inhibition: at the top concentration
Description: Diffuse large B-cell lymphoma (DLBCL) is the most common category of non-Hodgkin lymphoma, with ~20,000 new cases per year in the United States. DLBCL should be regarded as a collection of different neoplasms. Microarray gene expression analysis has defined two principal types of DLBCL, named for their similarity to normal B cell stages or activation states: a germinal center B-cell (GCB) type, and an activated B-cell (ABC) type. In ABC-DLBCL, a constitutive high-level activity of the NF-kappaB family of transcription factors has been observed (1) and NF-kappaB target genes are more highly expressed in ABC primary tumors than in GCB tumors. Functional studies have shown a constitutive high-level activity of the IkappaB (inhibitor of kappa-B) kinase (IKK) complex. […] Further analysis of DLBCL primary tumors for NF-kappaB target gene expression imply that although CARD11 is required for constitutive IKK activity in all ABC-DLBCL lines, mutations in CARD11 may be the root cause of IKK activation only in lines or tumors with such mutations. In other words, CARD11 mutations may explain NF-kappaB activation in only 10% of ABC-DLBCL cases. […] This process has been termed 'chronic active BCR signaling' (CABS). The goal of this screen is to find small-molecule inhibitors of the CABS pathway found in ABC-DLBCL lines using a cell-based assay that measures IkappaBalpa stability, which has already been extensively validated in the OCI-Ly3 line (PubChem AID:445; REF: 4). […] Hits from the primary screen were tested in this selectivity secondary assay. NIH Molecular Libraries Probe Production Network [MLPCN] NIH Chemical Genomics Center [NCGC] MLPCN Grant: R03 DA031086 PI Name: Dr. R. Eric Davis
Cells were seeded in 1536-well plates at 5000 cells/3ul in IMDM medium containing 0.5% FBS, w/o phenol red, L-glutamine, 25 mM HEPES, 3 mg/ml sodium bicarbonate. After centrifugation for 1 min. at 1000 rpm, 23 nl of compounds or DMSO were delivered to each well using a pin tool. Then 1ul 80ng/ml doxycycline was dispensed into white solid 1536-well plates and the plates were incubated at 37C/5% C02 in a cell incubator for 4 hrs. Then 4 ul Chroma-Glo luminescent substrate mix (Promega) was added to each well. The plate was incubated at R.T. for 10-15 min. The plates were measured on a ViewLux plate reader for green luminescence (540/20 nm filter) and red luminescence (618/8 nm filter). The green and red luminescent signals were corrected for red and green luminescence filter overlap using previously determined filter calibration constants (determined using the procedure outlined in the Promega Technical Manual). The %Activity was determined from the ratio of corrected green/red luminescent values. Green luminescent and ratio %Activity was determined by normalizing to the difference in signal between basal cells (0% Activity) and cells incubated with 10 uM of the proteasome inhibitor MG-132 (100% Activity). Red luminescent %Activity was normalized to the difference between red luminesence in basal cells (0%Activity) and zero luminescence (-100% Activity). Concentration-response curves were fitted to the signals arising from the green luminescence (I-kappa-B-alpha-luciferase fusion; IkB-luc) and the red luminescence (unfused luciferase; luc) as well as the calculated ratio. The concentration-effect curves were then classified based on curve quality (r2), response magnitude and degree of measured activity. Compounds were then categorized based on their concentration-response curves for all three datasets (Ikb-luc, luc and ratio).
% is scaled to controls: 0 for no effect and ±100 for the full control effect; potency is read from the fitted curve at half-maximal effect.

| Compound | activity change, negative = inhibition | Potency |
| --- | --- | --- |
| O=C(N/N=C/c1ccc(O)cc1)c1[nH]c2ccc(Br)cc2c1-c1ccccc1 | -7.64% (inactive) | – |
| Cc1ccc(O)c(N=Nc2nccs2)c1 | – | 16.4 µM (active) |
| COc1ccc(Nc2nc(N)nc(CCl)n2)cc1 | 0.223% (inactive) | – |
| CC1=CC(C)(C)N(S(=O)(=O)c2ccc(C)cc2)c2ccccc21 | -3.65% (inactive) | – |
| Cc1ccc(OC/C(=N\O)C(C)(C)C)c([N+](=O)[O-])c1 | -0.43% (inactive) | – |
| CCCNS(=O)(=O)c1cccc(C(=O)OCc2cc(=O)oc3cc(OC)ccc23)c1 | -16.4% (inactive) | – |
| COc1cccc(C2NC(=S)NC(C)=C2C(=O)c2ccccc2)c1OC (stereo unspecified) | -1.95% (inactive) | – |
| COc1ccc(COC(=O)C2=C(C)NC(=O)NC2c2cc(Br)c(O)c(OC)c2)cc1 (stereo unspecified) | 0.378% (inactive) | – |
| COc1ccc(C2=Nn3c(nnc3-c3ccccc3OC)SC2)cc1OC | -2.26% (inactive) | – |
| COc1ccc2c(c1)c(/C=N/Nc1nc3ccccc3[nH]1)c(C)n2C | -10% (inactive) | – |
| COC(=O)c1cc(C(=O)N2CCN(c3cccc(Cl)c3)CC2)cc([N+](=O)[O-])c1 | -3.03% (inactive) | – |
| CCCCC[C@H](O)/C=C/[C@@H]1[C@@H](C/C=C\CCCC(=O)O)[C@H]2CO[C@@H]1C2 | -0.516% (inactive) | – |
| CC(=O)N1c2ccc(C)cc2C(c2ccccc2)CC1C (stereo unspecified) | -2.03% (inactive) | – |
| CC1C(=O)N2CCCc3cc(NC(=O)c4ccccc4Br)cc1c32 (stereo unspecified) | -10.2% (inactive) | – |
| S=c1nc2ccccc2c2nc(-c3ccccc3)[nH]n12 | 18.3% (inactive) | – |
| Cc1nnc(C)n1/N=C/c1cc2ccccc2nc1Cl | -2.19% (inactive) | – |
| COCCn1nnnc1C(C(C)C)N(Cc1ccccc1)Cc1cc2cc(OC)ccc2[nH]c1=O (stereo unspecified) | -1.07% (inactive) | – |
| Cc1nc(NC(=S)Nc2ccccc2)sc1C | 31.6% (inactive) | – |
| O=C(COc1ccc(C(=O)c2ccc(F)cc2)cc1)NCc1ccc(F)cc1 | -2.37% (inactive) | – |
| CCc1ccc(CCC(=O)Nc2sc3c(c2C#N)CCCC3)o1 | -1.9% (inactive) | – |
| CCOc1ccccc1/C=N/Nc1nc2c(N)ncnc2n1[C@H]1O[C@@H](CO)[C@H](O)[C@@H]1O | 0.035% (inactive) | – |
| Cc1ccc2c(c1)C(=O)C(=O)N2CCOc1ccccc1 | -2.23% (inactive) | – |
| CN(C)c1ccc(-c2nn3c(-c4ccccc4Cl)nnc3s2)cc1 | -2.19% (inactive) | – |
| Cc1ccc(/C=C/C(=O)c2nc3ccccc3[nH]2)cc1 | -4.37% (inactive) | – |
| COc1ccc(/C=N/Nc2nccnc2Cl)c(OC)c1 | -14.9% (inactive) | – |
| COc1ccc(-c2noc(CSc3nc(N)c(-c4ccccc4)c(=O)[nH]3)n2)cc1OC | -0.927% (inactive) | – |

| Compound | activity change, negative = inhibition | Potency |
| --- | --- | --- |
| O=C(Nc1ccc([N+](=O)[O-])cc1)Nc1ccon1 | -2.62% (inactive) | – |
| O=C1OCC2=C1C(c1ccc(F)cc1)c1cc3c(cc1N2)OCO3 (stereo unspecified) | -4.57% (inactive) | – |
| Cc1ccc(Nc2nc(-c3c(C)nc4ccccn34)cs2)cc1 | -3.78% (inactive) | – |
| CCOCCOC(=O)c1[nH]c2c(c1C)C(=O)CC(c1ccccc1)C2 (stereo unspecified) | -0.56% (inactive) | – |
| COc1ccccc1C(=O)Nc1ccccc1SC(=O)c1ccccc1OC | -25.4% (inactive) | – |
| Cc1cc(=O)c(C(=O)Nc2cccc(N3CCCC3=O)c2)nn1-c1ccccc1Cl | -0.879% (inactive) | – |
| CCOc1cc(/C=C2\CN(C)C/C(=C\c3ccc(O)c(OCC)c3)C2=O)ccc1O | -16.9% (inactive) | – |
| COc1ccccc1NC(=O)Cn1nnc(C(=O)NCc2cccs2)c1N | -0.743% (inactive) | – |
| Cc1noc(C)c1COc1ccc(CC(=O)NCc2ccccc2)cc1 | -1.46% (inactive) | – |
| COc1ccc(-c2noc(CSc3nc(N)c(-c4ccccc4)c(=O)[nH]3)n2)cc1 | -0.936% (inactive) | – |
| CN(CC(=O)O/N=C(\N)c1ccccn1)S(=O)(=O)c1cc(Cl)ccc1Cl | -0.248% (inactive) | – |
| COC(=O)c1cccc(-n2sc3ccccc3c2=O)c1 | -6.16% (inactive) | – |
| CC(C)N1C(=O)/C(=C\c2nc3ccccc3c(=O)[nH]2)c2ccccc21 | -26.8% (inactive) | – |
| Cc1ccc(NC(=S)N/N=C/c2c(Cl)cccc2Cl)c(C)c1 | -4.26% (inactive) | – |
| Cc1cccc(NS(=O)(=O)c2ccc(-c3cnc(C4CC4)o3)cc2)c1C | -14.9% (inactive) | – |
| COc1ccc(C(=O)c2ccc(N(C)C)cc2)c2ccccc12 | -4.15% (inactive) | – |
| C=C1C(O)[C@@H]2O[C@]3(CC[C@H](/C=C/C(C)[C@@H]4CC(C)=CC5(O[C@H](C[C@@](C)(O)CO)CCC5O)O4)O3)CC[C@H]2O[C@@H]1C(O)CC(C)[C@H]1OC2(CCCCO2)CCC1C (stereo partly specified) | -6.02% (inactive) | – |
| Cc1cc2nc(/C=C/c3cccnc3)[nH]c2cc1C | -2.38% (inactive) | – |
| CC(Oc1ccc(Br)cc1)c1nc2c3ccccc3nc(=S)n2[nH]1 (stereo unspecified) | 349% (inactive) | – |
| Cn1c(O)c(N=NC(=S)Nc2ccccc2F)c2cc(S(=O)(=O)N3CCOCC3)ccc21 | – | 3.66 µM (active) |
| O=C1N/C(=C/c2ccc(N3CCOCC3)o2)C(=O)N1c1cccc(Cl)c1 | -6% (inactive) | – |
| CCOC(=O)COc1cccc2c(=O)n(CC(=O)NCc3ccc(F)cc3)ccc12 | -1.96% (inactive) | – |
| ClCc1nc2ccccc2c2ccccc12 | – | 13 µM (active) |
| Cc1cccc(Cn2cc(/C=C/[N+](=O)[O-])c3ccccc32)c1 | -2.08% (inactive) | – |
| COc1c(Br)cc(Br)cc1/C=N/NC(=O)c1cccnc1 | -0.0712% (inactive) | – |
